Measured values as given in PubChem BioAssay (NCI).
“And” between values parts separate entries of the source, which are not always exact repeats. Identical values can stand only once. Compounds without any hit were thinned out: in the full panel of roughly 83,000, 20% have a hit.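 Cell lines were cultured in 96-well plates, exposed to a single compound concentration, and assessed for percent growth 48 hours later.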 A number with no mark means an inactive call. The source made the active and inactive calls. The calls were made as follows: active = growth percent below 10; inactive = the rest.

Tested on: MDA-MB-468 breast
Assay: NCI-60 one-dose screen, 48 h (100 = growth as untreated, 0 = no growth, -100 = all killed)
Conditions: 10 µM unless noted

Compound | growth
CCOc1ccc2cc(-c3nn(CC4CCN(C)CC4)c4ncnc(N)c34)ccc2c1 | 85.6% and 42%
COc1ccc(-c2n[nH]nc2-c2cc(OC)c3c(c2)OCO3)cc1 | 38.6%
COc1cc(OC)cc(-c2ccc(-c3ccc(C(=N)N)o3)o2)c1 | 10.5%
COC(=O)C1=Nc2ccc(F)cc2/C1=C\c1sc(Nc2ccc(O)cc2)nc1O | 56.1%
CN(C)C1CCN(Cc2ccc(NC(=O)c3cncc(C#Cc4cnc(N)c5ncccc45)c3)cc2C(F)(F)F)CC1 | 67%
Cc1cc(N=Nc2ccc(C)c(N=Nc3cc(C)c(N)cc3N)c2)c(N)cc1N | 96.7% and 60.3%
CSc1cnc2ccccc2n1 | 119%
O=C1OCC2=C1C(c1cccc(F)c1)c1cc3c(cc1N2CCO)CCC3 (centres undefined) | -5.09% (active)
COc1ccc(-c2n[nH]nc2-c2cc(OC)c3c(c2OC)OCO3)cc1 | -24.1% (active)
Oc1ccc(C(c2ccc(O)cc2)c2ccc(Cl)cn2)cc1 | -30.9% (active)
OCCN1CCOCC1 | 117%
COc1ccc2nc(Cl)c(/C=C3\CC(c4ccccc4)=NN(c4ccccc4)C3=O)cc2c1 | 74.9%
COC(=O)c1cc(-c2ccc(C)cc2)n(C(=O)CSc2nc3sc(C(N)=O)c(C)c3c(=O)n2Cc2ccccc2)n1 | 107%
Cc1cc2c(C#N)n3c(c2cc1C)C(=O)C(c1ccccc1)Oc1ccccc1-3 (centres undefined) | 50%
Nc1[nH][nH]c(=O)c1N=Nc1ccccc1 | 105% and 98.5%
N#CSCc1ccc(Cl)c(CSC#N)c1 | 51.5%
CCOC(=O)CSCCC#N | 109%
COc1cc(NCCN=C(N)NC(N)=NC(C)C)c2ncccc2c1 | -46.5% (active)
CC(=O)Nc1c(Cl)cc2c(c1Cl)Cc1cc([N+](=O)[O-])ccc1-2 | -27.8% (active)
COc1ccc(Nc2nc(N)nc3c2CCN(Cc2ccc(OC)cc2OC)C3=O)cc1 | 95.6%
CC(=O)[C@H]1CC[C@H]2[C@@H]3C[C@H](C)C4=CC(=O)CC[C@]4(C)[C@H]3C(=O)C[C@]12C | 106%

Compound | growth
O=C1C=C(Nc2ccccc2)c2ccccc2C1=O | 78% and 76.9%
COc1cc(/C=C/C(=O)N2CCN(C(=O)/C=C/c3cc(OC)c(OC)c(OC)c3)CC2)cc(OC)c1OC | 102%
OCc1cnc2ccccc2c1NC1CCCCCC1 | 59.8%
OC(COc1ccccc1Cl)CN1CCN(c2cccc(Cl)c2)CC1 (centres undefined) | 103%
O=C(N/N=C/c1c(Cl)cccc1Cl)c1cccc(Nc2ccnc(C(F)(F)F)c2)c1 | 67.6%
COc1cccc(-c2nc3occn3c2-c2ccnc(NCCNS(=O)(=O)c3ccc(C(F)(F)F)cc3)n2)c1 | 77.4%
NC(=O)C12C(=O)NC(=O)C1(C(=O)O)C21CCCC1 (centres undefined) | 112%
O=S(=O)(Nc1ccsc1-c1nc(-c2ccccc2)no1)c1cc(Cl)cc(Cl)c1 | 88.6%
Cc1ccc(-c2cc3nc(-c4ccccc4)nc(C(Cl)Cl)n3n2)cc1 | -61.4% (active)
COc1cc(-c2cc(-c3ccc(Nc4ncnc5cc(Cl)ccc45)cc3)nc(N3CCN(C)CC3)n2)cc(OC)c1OC | 105%
Clc1ccc(-c2cnc3nonc3n2)s1 | 49.6%
Cc1ccc(S(=O)(=O)OC[C@@]2(C)CC[C@]3(C)CC[C@]4(C)C(=CC[C@@H]5[C@@]6(C)CCCNC(C)(C)[C@@H]6CC[C@]54C)[C@@H]3C2)cc1 | -85.5% (active)
COc1ccc(-c2nnc(SCc3ccc(O)c4ncccc34)o2)cc1 | 51.2%
Cc1cc2c(c(C)n1)CN(C(=O)Nc1nc(-c3cncs3)ccc1N)C2 | 110%
Nc1c(C(=O)Nc2cccc(Cl)c2)sc2nc3c(cc12)CCCC3 | 74.2%
CCOC(=O)c1cnc2c(N=Nc3ccc(OC)cc3)c(N)nn2c1N | 116%
COc1ccc(/C=C/c2nc3ccccc3nc2/C=C/c2ccc(OC)cc2)cc1 | 88.1%
NC1=Nc2ccccc2N(O)N1 | 102%
c1ccc(-c2cn3ccnc3c(-c3ccc4ncn(C5CCCCC5)c4c3)n2)cc1 | 45.6%
COc1cc2ncnc(Oc3ccc(NC(=O)Nc4ccc(CN5CCOCC5)c(C(F)(F)F)c4)c4ccccc34)c2cc1OC | -12.3% (active)
CSCc1ncc(-c2ccc(C(F)(F)F)cc2)c(NC2CCCCCC2)n1 | 85.7% [25 µM]

Compound | growth
COc1ccc(/C=N/NC(=O)c2cnn3c2NC(c2ccccc2)C3)cc1OC1CCCC1 (centres undefined) | 91.1%
C=C1CC[C@@H]2[C@@](C)(CCC[C@]2(C)C(=O)O)[C@@H]1CC[C@H](CO)CCO | 108%
COC(=O)/C(=C\c1c(C)[nH]c2ccccc12)S(=O)(=O)c1ccccc1 | 23.4%
COc1cccc(/C=C\C(=O)c2ccccc2)c1 | 69.4%
O=C(Nc1ncc(Cc2ccc(Cl)c(C(F)(F)F)c2)s1)c1ccc2nnsc2c1 | 26.3%
COc1cc(-c2nc3c(c(C)nc4c3nnn4-c3ccccc3)c(=O)o2)cc(OC)c1OC | 110%
Cc1ccc2c(n1)C(=O)C(Cl)=C(Nc1cc(C(F)(F)F)cc(C(F)(F)F)c1)C2=O | 32.5%
CC(C)OC(=O)c1ccc2n1CCCc1cnc(Nc3ccccc3)nc1-2 | 44.6%
CCCCCc1c(C)[nH]c(/C=C2\N=C(c3ccc[nH]3)C=C2CC)c1C | -92.1% (active)
COc1ccc(/C=C/C(=O)c2cc3c(N)c(C(=O)Nc4ccccc4Cl)sc3nc2C)cc1 | 5.35% (active)
COC(=O)c1cc(Nc2ccc(O)c3c2C(=O)c2c([N+](=O)[O-])ccc(O)c2C3=O)cc(C(=O)OC)c1 | 71.9%
Cc1cc(Cl)c2ccc(N(C)C)cc2n1 | 94.3%
Cc1nc(Nc2ccccn2)sc1C(=O)/C=C/c1ccc(Br)cc1 | 27.3%
COc1ccc(-c2nc(-c3nc4cc(C)c(C)cc4[nH]3)cc3c2[nH]c2ccccc23)cc1 | -27.7% (active)
Cc1ccc(NC(=O)Nc2cccnc2)cc1NC(=O)Nc1cccnc1 | 71%
COc1ccc(-c2nnc3c4[nH]cnc4ncn23)c(OC)c1 | -16.2% (active)
Clc1ccc(N/N=C/c2ccccn2)nc1 | -48.3% (active)
COc1ccc(-c2c(-c3cc4c(c(OC)c3OC)OCO4)noc2N)cc1 | -6.43% (active)
Cc1ccc2c(c1)sc1nc(-c3c[nH]c4ccccc34)c(Nc3ccccc3)n12 | 105%
O=S(=O)(c1ccc(N/N=C\c2ccccc2Cl)cc1)c1ccc(N/N=C/c2ccccc2Cl)cc1 | 91.5%
C#CCOc1ccc2ncnc(N3CCC(NC(=O)CCl)CC3)c2c1 | 15.4% [8.25 µM]

Compound | growth
O=C1C2CC3C(CC2C(=O)[N]1[Sn]([c]1ccccc1)([c]1ccccc1)[c]1ccccc1)C1(Cl)C(Cl)=C(Cl)C3(Cl)C1(Cl)Cl (centres undefined) | -83.1% (active)
CC/C(=C(\c1ccc(O)cc1)c1ccc(OCCN(C)CCN(C)C(=O)CCCCC(=O)c2c(C)[nH]c(/C=C3\N=C(c4ccc[nH]4)C=C3OC)c2C)cc1)c1ccccc1 | 80%
CCOC(=O)C1=NNC(c2ccc(Cl)cc2)C1C(=O)N1C(=S)NC(=O)C1CC(C)C (centres undefined) | 102%
CCNC(=O)Oc1ccc(/C(=C(/CC)Cc2ccccc2)c2ccc(OCCN3CCOCC3)cc2)cc1 | 46.1%
O=C1/C(=C/c2ccccc2)Oc2ccc(O)c(I)c21 | 104%
C#CCOC(=O)/C=C/c1cn(-c2ccccc2)nc1-c1ccc(OC)cc1 | 101%
C[C@H]1Oc2cc(cnc2N)-c2c(nn(C)c2C#N)CN(C)C(=O)c2ccc(F)cc21 | 98.5%
CCS(=O)(=O)Nc1ccc(C(=O)CC2(O)C(=O)Nc3ccccc32)cc1 (centres undefined) | 95.4%
O=C(O)c1cn(C2CC2)c2cc(N3CCN(Cc4cc(Cl)ccc4O)CC3)c(F)cc2c1=O | 81.9%
OCCNc1nc(NCCO)nc(Nc2ccc(C3=NN(c4ccc(Cl)cc4)C(c4ccc(Cl)cc4)C3)cc2)n1 (centres undefined) | 85.7%
NC(=O)Nc1ccc2ncnc(Nc3cccc(O)c3)c2c1 | 67.9%
O=C(Cc1csc2nc(-c3ccc(Cl)cc3)cn12)N/N=C/c1ccccc1O | 56.7%
Nc1c(C(=O)Nc2cccc3cnccc23)sc2nc3c(cc12)CN(Cc1ccccc1)CC3 | 94.8%
COc1ccc(C(=O)Nc2ccc3nc(N4CCCCC4)cc(C)c3c2)cc1OC | 73.6%
Cc1cc(Nc2ccc(C)c(Cl)c2)n2nc(C(F)(F)F)nc2n1 | 36.5%
COc1ccc2c(c1)c(-c1noc(-c3cn(C)c4ncc(F)cc34)n1)cn2C | 73.5%
O=C(/C=C/C12c3ccccc3C(c3ccccc31)C1C(=O)N(c3ccc(Cl)cc3)C(=O)C12)c1ccccn1 (centres undefined) | -9.41% (active)
CCCCC[n+]1ccc(SCC(=O)N(C)c2ccc(Oc3ccccc3)cc2)c2ccccc21 | 38.9%
CC(C)(C)CC(C)(C)n1nnnc1C(Nc1nccs1)c1cc2cccc3ccc4cccc1c4c32 (centres undefined) | -33.3% (active)
COc1cc(/C=C2\C(=O)N(Cc3ccc(Cl)cc3)c3ccccc32)cc(OC)c1OC | -18.3% (active)
COc1ccc(/C=C(\C#N)c2cc(OC)c3c(c2)OCO3)cc1 | -4.06% (active)
